{"source": "PubChem BioAssay AID504720", "about": "(Sanford-Burnham Center for Chemical Genomics, 2011)", "note": "In all, about 350,000 compounds went through this assay and about 1,100 (0.31%) were called active. The sample holds actives, similar compounds and a random draw of the others, so the mix is not that of the screen. Values without a mark were called inactive. Cut-off read from the data, not from the text of the source: active = activation above about 50%; inactive = the rest.", "data": [{"biological_target": "Endoribonuclease toxin MazF (Escherichia coli (strain K12)) (UniProt P0AE70)", "sequence (P0AE70 whole entry, looked up)": "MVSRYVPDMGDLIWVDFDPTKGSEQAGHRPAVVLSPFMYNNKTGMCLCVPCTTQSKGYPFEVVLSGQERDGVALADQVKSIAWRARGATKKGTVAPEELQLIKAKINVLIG", "assay": "activators of E. coli MazEF toxin-antitoxin RNase, primary screen, biochemical, fluorescence, uHTS (AID 504720)", "settings": "FAM/BHQ RNA-DNA oligo cleavage fluorescence, 5 h, at 20 µM, hits give high values", "values": [{"smiles": "O=C(NC(=S)Nc1cc(C(F)(F)F)ccc1N1CCOCC1)c1ccc(-c2cccc(Cl)c2)o1", "activation": "-2.26%"}, {"smiles": "NS(=O)(=O)c1ccc(NC(=S)NNC(=O)c2cccs2)cc1", "activation": "13.7%"}, {"smiles": "Cn1c2ccccc2n2c(=O)c(=O)n(CC(=O)c3ccc(F)cc3)nc12", "activation": "-20.6%"}, {"smiles": "CC(=O)Oc1cc2c(C(=O)NCCN3CCOCC3)c(C)oc2c2ccccc12", "activation": "-12.4%"}, {"smiles": "CN(C(=O)CC(NC(=O)c1ccccc1)(c1ccccc1)c1ccccc1)c1ccccc1", "activation": "10.5%"}, {"smiles": "O=C(NNC(=S)Nc1ccc(F)cc1)[C@H]1C[C@@H]1c1ccccc1", "activation": "12.2%"}, {"smiles": "O=C(O)C(c1ccccc1)N1C(=O)/C(=C\\c2ccc(-c3cccc(Cl)c3)o2)SC1=S", "note": "(stereo not given)", "activation": "199% (active)"}, {"smiles": "O=C(CN1CCN(c2ccc(O)cc2)CC1)Nc1ccc(-c2ccccc2)cc1", "activation": "111% (active)"}, {"smiles": "COc1cc(OC)cc(C(=O)Nc2ccc(-c3nc4ccccc4o3)c(O)c2)c1", "activation": "-11.7%"}, {"smiles": "COCCN(CCOC)S(=O)(=O)NC[C@H]1O[C@@H](n2cnc3c(N)ncnc32)[C@H](O)[C@@H]1O", "activation": "5.68%"}, {"smiles": "CCOC(=O)c1cc(NC(=O)c2cccnc2)ccn1", "activation": "0.906%"}, {"smiles": "CC1CC(C)CN(S(=O)(=O)c2cccc(C(=O)N3C(=O)c4cccc(N)c4C3=O)c2)C1", "note": "(stereo not given)", "activation": "3.79%"}, {"smiles": "COCCn1c(=NC(=O)c2ccccc2[N+](=O)[O-])sc2cc(S(C)(=O)=O)ccc21", "activation": "15.4%"}, {"smiles": "COc1ccc(N2CCN(Cc3ccc(Br)s3)CC2)cc1", "activation": "-3.28%"}, {"smiles": "COc1cccc(NC(=O)c2ccc3c(SCC(=O)O)c4c(nc3c2)CCCC4)c1", "activation": "0.29%"}, {"smiles": "O=C(Nc1ccc2oc(-c3ccccc3F)nc2c1)c1ccco1", "activation": "1.3%"}, {"smiles": "CN1C(=O)C(CC(N)=O)N(NC(=O)c2ccc(Cl)cc2)C1=S", "note": "(stereo not given)", "activation": "-6.03%"}, {"smiles": "CCOC(=O)C1CCN(C(=O)c2oc3ccc(S(=O)(=O)N4CCCCCC4)cc3c2C)CC1", "activation": "-5.11%"}, {"smiles": "CCn1c(/C=N/NC(=O)c2ccc(OC)cc2)nc2ccccc21", "activation": "-0.18%"}, {"smiles": "CC(C)(C)N(Cc1ccccc1)C(=O)COC(=O)CCc1c[nH]c2ccccc12", "activation": "5.36%"}, {"smiles": "Cc1noc(NS(=O)(=O)c2ccc(N3CC(O)=C(c4ccccc4)C3=N)cc2)c1C", "activation": "-0.03%"}, {"smiles": "COc1ccc(CCn2c(O)c(C=NC3CC3)c(=O)[nH]c2=O)cc1OC", "activation": "0.91%"}, {"smiles": "CC(=O)c1sc(NC(=O)C2=NN(c3ccccc3)C(=O)CC2)nc1C", "activation": "0.238%"}, {"smiles": "COCCNc1nc(-c2ccccc2)nc2c1oc1ccccc12", "activation": "10.6%"}, {"smiles": "Cc1ccc(CN2C(=O)N/C(=C/c3cc(C)n(-c4ccccn4)c3C)C2=O)cc1", "activation": "-15.4%"}, {"smiles": "Cc1ccccc1Nc1c([N+](=O)[O-])ccc2nonc12", "activation": "-7.83%"}, {"smiles": "COc1cccc(/C=N/NC(=O)c2[nH]nc3c2CCc2ccccc2-3)c1O", "activation": "160% (active)"}, {"smiles": "CC(=O)c1sc(NC(=O)c2cccc3ccccc23)nc1C", "activation": "63.5% (active)"}, {"smiles": "Cc1nnc2n1N=C(c1ccc3c(c1)NC(=O)CO3)CS2", "activation": "-1.68%"}, {"smiles": "Cc1ccc(S(=O)(=O)N2CCN(C(=O)Cn3c(=O)cnc4ccccc43)CC2)c(C)c1", "activation": "52.1% (active)"}, {"smiles": "Cc1ccc2cccc([N+](=O)[O-])c2n1", "activation": "4.29%"}, {"smiles": "CC[C@]1(C(=O)OC)[C@H]2C(=O)N(C)C(=O)[C@H]2[C@H]2CN(C)C(=NCc3ccccc3)N21", "activation": "74.5% (active)"}, {"smiles": "O=C(CSc1ccc(Cl)cc1)NC1CC1", "activation": "8.89%"}, {"smiles": "CCOCCN(C=O)c1cccc(OC)c1", "activation": "4.02%"}, {"smiles": "C=CCn1c(-c2ccc(Cl)cc2)ccc(C#N)c1=O", "activation": "2.85%"}, {"smiles": "Cn1nc(C(F)(F)F)cc1C(=O)O", "activation": "11.7%"}, {"smiles": "CCOc1ccc(N2C(=O)/C(=C/c3ccc(C)o3)N(C)C2=S)cc1", "activation": "53.2% (active)"}, {"smiles": "O=C1CN(C(=O)c2cc(F)cc(F)c2)c2ccccc2N1", "activation": "10.5%"}, {"smiles": "CC(=O)N1C(=O)/C(=C2\\SC(=S)N(NC(=O)c3ccc(O)cc3)C2=O)c2ccccc21", "activation": "4.76%"}, {"smiles": "Cc1ccc(C(=O)O)cc1N1C(=O)CCCC1=O", "activation": "4.24%"}, {"smiles": "CCOc1ccc(/C=C/C(=O)OCC(=O)c2ccccc2OC)cc1OC", "activation": "-8.54%"}, {"smiles": "COc1ccc(CN(C)C(=S)Nc2ccc(Cl)cc2Cl)cc1", "activation": "7.07%"}, {"smiles": "Cc1ccn2c(-c3csc(Nc4ccc(C(=O)O)cc4)n3)c(C)nc2c1", "activation": "-8.63%"}, {"smiles": "Cc1ccc(Nc2nc(-c3ccc(O)cc3O)cs2)nc1", "activation": "17.4%"}, {"smiles": "O=C(CN1C(=O)NC(Cc2ccccc2)(Cc2ccccc2)C1=O)NCC1CCCCC1", "activation": "2.41%"}, {"smiles": "O=c1c2ccccc2nc(/C=C/c2ccc(F)cc2)n1-c1ccccc1O", "activation": "-12.9%"}, {"smiles": "CC(=O)OC1CCC2(C)C(=CCC3C4CC(=O)N(O)C(=O)C4(C)CCC32)C1", "note": "(stereo not given)", "activation": "1.13%"}, {"smiles": "CCOc1ccc(N2C(=O)CN(c3cccc4ccccc34)C2=S)cc1", "activation": "1.98%"}, {"smiles": "COc1cc(OC)cc(-c2c(C#Cc3ccsc3)c3cc(-c4ccc(OC)cc4F)ccc3n2C)c1", "activation": "-17.7%"}, {"smiles": "Cc1ccc(S(=O)(=O)N2CCN(C(=O)CSc3cc(C)ccc3C)CC2)c(C)c1", "activation": "-11.9%"}, {"smiles": "COc1ccc(/C=C/c2c(-c3cccc(C)c3)oc3ccc(-c4ccc5c(c4)OCO5)cc23)cc1", "activation": "-7.77%"}, {"smiles": "C[C@@H](NC(=O)OC(C)(C)C)c1nnc(S(=O)(=O)Cc2ccccc2)o1", "activation": "8.87%"}, {"smiles": "CCn1c(O)c(N=NC(=O)c2cccc(S(=O)(=O)N3CCCCC3)c2)c2ccccc21", "activation": "-8.66%"}, {"smiles": "CCOC(=O)c1ccc(NC(=O)c2ccc(NC(=O)C3CCCO3)cc2)cc1", "note": "(stereo not given)", "activation": "2.03%"}, {"smiles": "COCCNC(=O)C(c1ccc(O)cc1)N(C(=O)CCC(=O)Nc1nccs1)c1ccc(C)cc1", "note": "(stereo not given)", "activation": "8.66%"}, {"smiles": "O=C(NNC(=S)NCc1ccccc1)c1ccc(OC(F)F)cc1", "activation": "-1.92%"}, {"smiles": "Cc1c(C(=O)NCCN(C)C)oc2ccc(S(=O)(=O)N3CCCC3)cc12", "activation": "111% (active)"}, {"smiles": "COc1cc(C(=O)N2C(=O)c3cccc(N)c3C2=O)cc(OC)c1OC", "activation": "75.9% (active)"}, {"smiles": "O=C(Nc1ccc2oc(-c3ccc4ccccc4c3)nc2c1)c1cccs1", "activation": "57.7% (active)"}, {"smiles": "CN(C)CCNC(=O)C(C(=O)c1ccccc1)n1ccccc1=O", "note": "(stereo not given)", "activation": "5.66%"}, {"smiles": "COc1ccc(N=Cc2c(O)n(C)c(=O)[nH]c2=O)cc1", "activation": "-3.16%"}, {"smiles": "CCN1C[C@@H]2[C@@H]3C(=O)N(Cc4ccccc4)C(=O)[C@@H]3[C@](Cc3ccccc3)(C(=O)OC)N2C1=NC1CCCCC1", "activation": "37.9%"}, {"smiles": "CCOC(=O)CSc1nc(C)cc2c1C(=O)OC2", "activation": "2.74%"}, {"smiles": "O=C(NCCOc1ccccc1)N1[C@H]2CC[C@@H]1C=C(c1ccc(F)cc1OCc1ccccc1)C2", "activation": "-1.59%"}, {"smiles": "O=C(COC(=O)c1cccc(Cl)c1)NC(=O)NCc1ccccc1", "activation": "-3.25%"}, {"smiles": "Cc1cccc(N2C(=O)C3C(c4ccccc4)OC4(C(=O)c5ccccc5C4=O)C3C2=O)c1", "note": "(stereo not given)", "activation": "0.83%"}, {"smiles": "CCN1/C(=C\\c2ccc3ccccc3[n+]2CC)Sc2cc(C)ccc21", "activation": "79.5% (active)"}, {"smiles": "CCO/C=C1\\C(=O)N(c2ccc(OCC)cc2)C(=O)c2ccccc21", "activation": "5.56%"}, {"smiles": "COc1ccc(NC(=O)c2oc3ccc(S(=O)(=O)N4CCOCC4)cc3c2C)cc1", "activation": "8.57%"}, {"smiles": "Cc1ccc(Sc2ccncc2S(N)(=O)=O)cc1", "activation": "4.01%"}, {"smiles": "Nc1c(C(=O)c2cccs2)sc2nsc(SCCN3CCCCC3)c12", "activation": "790% (active)"}, {"smiles": "CCOc1ccc(S(=O)(=O)Nc2cccc(C(=O)NCC3(N4CCCCC4)CCCCC3)c2)cc1", "activation": "-1.19%"}, {"smiles": "CC(C)(C)[C@H]1C=C(C(=O)NCc2ccccc2)O[C@@H](OCc2ccc(CO)cc2)C1", "activation": "3.75%"}, {"smiles": "CCNC(=O)NC(=O)C(C)OC(=O)C1CCN(S(=O)(=O)c2ccccc2F)CC1", "note": "(stereo not given)", "activation": "5.47%"}, {"smiles": "CCN(CC)S(=O)(=O)c1cc([N+](=O)[O-])ccc1NNC(=O)Nc1ccccc1", "activation": "3.61%"}, {"smiles": "Cc1nc(NCc2ccccc2)c(C(N)=O)c2c1COC(C)(C)C2", "activation": "-2.87%"}, {"smiles": "CCN(CC(=O)NCc1cccs1)C(=O)c1cccc(S(=O)(=O)Nc2ccccc2OC)c1", "activation": "2.02%"}, {"smiles": "COc1ccc(N(C(=O)c2snc(C(N)=O)c2N)C(C(=O)NC2CCCC2)c2ccc(C)o2)c(OC)c1", "note": "(stereo not given)", "activation": "146% (active)"}, {"smiles": "CCCn1c(=O)c2c(C(F)(F)F)cc(-c3cccs3)nc2n(CCC)c1=O", "activation": "11.8%"}, {"smiles": "COC(=O)Cn1c(=NC(=O)CSCC(=O)Nc2cc(C)on2)sc2ccccc21", "activation": "5.86%"}, {"smiles": "NC(CSC(c1ccccc1)(c1ccccc1)c1ccc(-c2ccccc2)cc1)C(=O)O", "note": "(stereo not given)", "activation": "-7.6%"}, {"smiles": "CNC(=O)c1c(NC(NC(=O)c2ccco2)C(=O)c2ccc(Cl)cc2)sc2c1CCCC2", "note": "(stereo not given)", "activation": "-0.431%"}, {"smiles": "Cc1c(C(=O)NCCN2C(=O)S/C(=C\\c3cccs3)C2=O)cccc1[N+](=O)[O-]", "activation": "9.61%"}, {"smiles": "CCCC1(C(=O)OC)NC(c2ccco2)C2C(=O)N(C)C(=O)C21", "note": "(stereo not given)", "activation": "-13%"}, {"smiles": "O=c1cc(CN2CCN(c3cccc(Cl)c3)CC2)c2cc3c(cc2o1)CCCC3", "activation": "-4.83%"}, {"smiles": "C=CCSc1nc(Cc2ccc(Cl)cc2)nc2ccccc12", "activation": "-10.7%"}, {"smiles": "CC[C@@H]1Cc2cc(O)ccc2C2=C1c1ccc(O)cc1C[C@H]2CC", "activation": "84.7% (active)"}, {"smiles": "CCSc1ccccc1C(=O)NCc1ccc(OC)cc1", "activation": "2.86%"}, {"smiles": "CCn1c(/C=C/c2ccc([N+](=O)[O-])o2)nc2ccccc2c1=O", "activation": "1270% (active)"}, {"smiles": "Cc1ccc(S(=O)(=O)N2CCN(C(=O)COC(=O)c3c(C)cc(C)cc3C)CC2)c(C)c1", "activation": "2.63%"}]}]}
